Only some compounds are listed: those with a hit (about 7.3% of all), similar ones and a draw of the others.
KinaseGlo FLuc = blocks Kinase-Glo luciferase, a counter-screen artifact; Q27757; Kinase-Glo luciferase, ATP luminescence, 8 min; Potency, µM (series often up to 38.3 µM), for inactives: at the top dose activity change, negative = inhibition, actives largely listed as inhibitors; 200,000 compounds, 0.28% hits; also: % is scaled to controls: 0 for no effect and ±100 for the full control effect; nearly all actives have a fitted effect of over 60% in size
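Luminescence was the read-out, taken after 8-minute incubation at ambient temperature. Luciferase turned over luciferin with 10 uM ATP in imidazole pH 7.2 buffer containing KCl, MgCl2, Tween 20 and BSA.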
SMN2 splice up = increases expression of the SMN2 splice variant; HEK293 SMN2-luciferase splicing reporter, luminescence, 30-36 h; 210,000 compounds, 2.8% hits; Potency, µM (top dose mostly 46.1 µM), for the others: at the highest dose activity change, positive = activation, usual class: activators; also: % of control where 0% means no effect; nearly all actives have a fitted effect of over 55% in size
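HEK293 cells carry an SMN2 minigene-luciferase reporter in which exon 7 inclusion puts luciferase in frame. Cells were seeded at 2000 cells/well, attached for 10-12 hours, then exposed to compounds for 30-36 hours at 37C before ONE-Glo luminescence.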
Rab9 promoter act = activators of Rab9 promoter | Huh7 Rab9 promoter-luciferase reporter, luminescence, 24 h | Potency, µM (titrated, usually from 9.22 µM), for inactives: top-dose activation, negative = inhibition, actives largely listed as activators | 320,000 compounds, 2.8% hits; also: % of control where 0% means no effect; nearly all actives have a fitted effect of over 60% in size
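Steps: seed 1500 Huh7 Rab9-luc cells per well, rest 2 h at 37 °C; add compound in DMSO; incubate 24 h; add luciferase reagent, 10 min ambient; read luminescence.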
FLuc counter = firefly luciferase modulation, counter-screen for miR-21 project; P08659; purified FLuc, Km substrates, luminescence inhibition; Potency, µM (highest dose often 57.5 µM), inactives show at the top dose activity change, negative = inhibition, actives largely listed as inhibitors; 360,000 compounds, 6.9% hits;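 also: plate controls were vehicle for no effect and reference inhibitor for full effect; nearly all actives have a fitted effect of over 55% in size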
Target sequence (P08659 whole entry, looked up): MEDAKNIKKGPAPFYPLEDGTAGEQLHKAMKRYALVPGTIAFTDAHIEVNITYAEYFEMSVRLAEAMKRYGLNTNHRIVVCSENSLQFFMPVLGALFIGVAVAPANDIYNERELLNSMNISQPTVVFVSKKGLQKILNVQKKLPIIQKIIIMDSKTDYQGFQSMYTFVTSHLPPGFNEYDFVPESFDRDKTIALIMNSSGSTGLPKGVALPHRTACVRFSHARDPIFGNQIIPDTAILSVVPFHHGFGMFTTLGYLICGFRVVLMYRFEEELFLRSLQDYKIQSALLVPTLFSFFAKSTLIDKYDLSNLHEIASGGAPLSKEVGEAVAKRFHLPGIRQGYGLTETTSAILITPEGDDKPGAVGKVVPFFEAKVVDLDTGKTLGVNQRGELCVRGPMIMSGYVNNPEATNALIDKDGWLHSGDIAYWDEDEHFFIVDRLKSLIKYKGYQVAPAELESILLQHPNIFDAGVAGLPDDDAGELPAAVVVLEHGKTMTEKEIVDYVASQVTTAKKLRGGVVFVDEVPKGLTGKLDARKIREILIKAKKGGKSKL
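Purified P. pyralis luciferase, 10 nM final, with Km-level 10 uM D-luciferin and 10 uM ATP in 50 mM Tris acetate pH 7.5, 10 mM Mg acetate, 0.01% Tween-20, 0.05% BSA; 6-point qHTS titration about 60 µM downward; luminescence read.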
ELG1 genotoxic = induces genotoxicity in HEK293T cells with luciferase-tagged ELG1; HEK293T ELG1-luciferase reporter, luminescence, 16 h; Potency, µM (series often up to 46 µM), inactives show top-dose activity change, positive = activation, hits mostly activators; 330,000 compounds, 1.3% hits; AID 504466; also: % of control where 0% means no effect; nearly all actives have a fitted effect of over 60% in size
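Genotoxicity was scored as increased ELG1-luciferase reporter signal, measured by ONE-Glo luminescence (30 min, room temperature). Compound or vehicle exposure of the HEK293T reporter cells lasted 16 hr at 37°C.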
NPC1 prom act = activates the NPC1 promoter. Potency, µM (top dose mostly 9.22 µM), without a hit: top-dose activation, usual class: activators. Huh7 NPC1 promoter luciferase reporter, 24 h. 320,000 compounds, 2.4% hits. AID 485313; also: % of control where 0% means no effect; nearly all actives have a fitted effect of over 60% in size
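Luminescence from an NPC1 promoter-driven luciferase reporter in stably transfected Huh7 cells was measured after 24 h compound treatment at 37 °C, followed by 10 min ambient incubation with luciferase detection reagent.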
* = called active by the depositor; ? = inconclusive; . = no result shown; [ ] = remark or other dose. Calls follow the shape of the dose curve; as a rule, active = well fitted curve in the direction sought with a large enough effect; inconclusive = small, poorly fitted or top-dose-only effect, or another doubt; inactive = no such curve, though single readings can be large; an effect the other way counts as inactive or inconclusive. Potency is read from the fitted curve at half-maximal effect.

SMILES	KinaseGlo FLuc	SMN2 splice up	Rab9 promoter act	FLuc counter	ELG1 genotoxic	NPC1 prom act
COC(=O)N/N=C\c1ccc(OC(=O)c2ccco2)cc1	?	-43%	-2%	?	-1%	4%
O=c1c(N2CCCCC2)csc2ccc(F)cc12	.	.	.	6µM*	.	.
c1ccc(COc2ccc(OCCCN3CCCC3)cc2)cc1	2%	6.3µM*	0.63µM*	3.4µM*	?	1µM*
CN(C)C(=O)N1CCN(c2nc(-c3ccccc3)cs2)CC1	.	.	1.1µM*	3µM*	?	2.2µM*
Cc1nn(-c2nc3ccccc3s2)c(N)c1-c1ccccc1	-28%	7.1µM*	2.2µM*	1.9µM*	?	2.5µM*
COc1cccc(-c2nnc3sc(-c4ccco4)nn23)c1	-4%	20%	2.8µM*	?	?	4.5µM*
c1ccc(-c2csc(N3CCOCC3)n2)cc1	15%	11µM*	?	15µM*	6.3µM*	?
CN(C)C(=O)c1c(NC(=O)c2ccco2)sc2c1CCCCC2	0%	-17%	10%	?	3%	0%
Cc1ccc(C)c(CSc2nnc3[nH]c(=O)cc(C)n23)c1	.	.	.	-1%	.	.
O=C(OCc1ccc(Cl)c(Cl)c1)c1cccnc1Cl	.	.	-5%	?	2%	-3%
CCc1cc(/C(Cc2csc(C)n2)=N/O)c(O)cc1O	-3%	-63%	-16%	0%	0%	-1%
COC(=O)c1ccccc1	.	-5%	.	.	.	.
CCCCc1nn2c(=O)cc(COC(=O)c3ccc(NC(=O)C4CCCCC4)cc3)nc2s1	.	.	.	-2%	.	.
Cc1ccc([N+](=O)[O-])cc1N=Cc1ccc(Br)s1	2%	?	-1%	13µM*	9%	?
Cc1noc(/C=C/c2cccs2)c1S(=O)(=O)N1CCC(C(=O)NCc2ccccc2Cl)CC1	.	-6%	.	0%	.	.
Cn1cc(Cl)c(C(=O)OCC(=O)Nc2cccc(Cl)c2)n1	.	.	-2%	2%	-2%	-4%
COc1ccc(OC)c(CNC(=O)CCCn2nc(C)c3c(C)n(-c4ccc(C)cc4)nc3c2=O)c1	.	.	.	-15%	.	.
COc1ccc(-n2c(C)cc(/C=C3\C(=O)NN(c4ccccc4)C3=O)c2C)cc1	0%	?	27%	2.7µM*	?	?
CCCC(=O)n1nc(-c2ccco2)nc1SCc1ccccc1	2%	?	17%	9.5µM*	8%	13%
Cc1c(C(=O)N2CCCC2)oc2c1-c1nn(CC(=O)NCc3cccc(Br)c3)cc1CC2	.	.	.	-18%	.	.
COc1ccc(-c2csc(NC(=O)Cc3ccccc3F)n2)cc1OC	.	.	-7%	?	-24%	-13%
CC(C)c1ccc(/C=C/C(=O)NC2=NCCS2)cc1	5%	1.8µM*	0.32µM*	1.3µM*	?	0.32µM*
COc1cc(C=O)ccc1O	2%	2%	.	.	.	.
CCC(=O)C1CCCN(C(=O)CCc2nnc(C3(c4ccc(Cl)cc4)CCC3)o2)C1 (configuration not stated)	.	.	?	13µM*	?	?
COc1ccc2oc(=O)c(C(=O)Nc3ccc(C(=O)O)cc3)cc2c1	.	-1%	.	6.7µM*	.	.
SMILES	KinaseGlo FLuc	SMN2 splice up	Rab9 promoter act	FLuc counter	ELG1 genotoxic	NPC1 prom act
CC(=O)Nc1ccc(C(=O)OCCc2ccccc2)cc1	.	.	18%	12µM*	?	17%
CCc1ccc(NC(=O)c2cccc(N3CCCS3(=O)=O)c2)cc1	.	.	.	12µM*	.	.
CC(C)(C)c1ccc(-n2ncc3c2CCCC3NC(=O)c2cnccn2)cc1 (configuration not stated)	.	.	-14%	24µM*	?	-15%
Cc1ccc(-n2[nH]c3c4c(ccc3c2=O)C(=O)c2ccccc2C4=O)cc1	-1%	-1%	-8%	1%	4%	-1%
CCN(CC)c1ccc(C=Nc2ccc(C#N)cc2)c(O)c1	-1%	-7%	1%	-12%	9%	0%
COc1ccc(/C=C/C(=O)NCCc2nc3ccccc3[nH]2)cc1	.	.	10%	?	-1%	1%
COCCNC(=O)C(=O)Nc1ccc(Br)cc1	-9%	11µM*	?	?	?	?
COC(=O)c1ccc(NC(=O)Cc2ccccc2)cc1	2%	9%	2.5µM*	15µM*	?	4µM*
CC(=O)c1ccc(-c2ccc(/C=C(/Sc3n[nH]c(C)n3)C(=O)O)o2)cc1	.	.	2%	6µM*	1%	-3%
Cc1cccc(Cc2cnc(NC(=O)C3=NCCN3)s2)c1	-1%	18%	25%	0%	-7%	1%
COc1ccc(N2C(=O)C3C(C2=O)C2C=CC3C23CC3)c(OC)c1 (configuration not stated)	-2%	-1%	8%	13µM*	6%	-1%
Cc1c(C(=O)NCC2CCCO2)oc2ccc(Br)cc12 (configuration not stated)	.	.	?	?	23µM*	30%
Cc1nc2ccccc2c2oc(C(=O)Nc3ccc4c(c3)OCCO4)cc12	-1%	-13%	-1%	15µM*	-3%	12%
CCc1ccc(N2C(=O)CS(=O)(=O)C23C(=O)N(Cc2ccccc2F)c2ccccc23)cc1 (configuration not stated)	.	.	.	3%	.	.
CC(=O)NC1C(=O)N(CCN2CCOCC2)c2ccc(C)cc21 (configuration not stated)	.	.	11%	21µM*	-1%	-8%
Cc1cc([N+](=O)[O-])ccc1NC(=O)c1ccco1	-1%	.	1%	0%	3%	-4%
O=C(c1cc(F)cc(F)c1)N1CCC(c2nc(-c3ccc(S(=O)(=O)N4CCCC4)cc3)no2)CC1	.	2%	.	-15%	.	.
Oc1ccc(-c2nccc(-c3ccc(Cl)cc3)n2)cc1	-3%	12%	13%	17µM*	?	2%
O=C(O)c1cccc(NC(=O)c2ccc3c(c2)C(=O)N(c2ccccc2)C3=O)c1	.	.	-2%	0.27µM*	4%	2%
C(=Nc1cccc2c(N=Cc3ccco3)cccc12)c1ccco1	-3%	3%	12%	-11%	-2%	7%
COc1ccc(CCNC(=O)c2c(C)nn(-c3ccc(F)cc3)c2-n2cccc2)c(OC)c1OC	.	.	.	-14%	.	.
O=C(CCC1N=C2c3ccccc3N=C(SCc3ccccc3F)N2C1=O)NCc1ccccc1 (configuration not stated)	.	.	.	4%	.	.
Cc1nnc(SCC(=O)Nc2nsc(-c3ccc(C(C)(C)C)cc3)n2)s1	-3%	11µM*	1.4µM*	11µM*	3.3µM*	1.4µM*
CCOc1ccc(CNC(=O)c2cc3oc4ccccc4c3n2C)cc1	-6%	25µM*	-1%	-6%	-9%	7%
COc1ccc(C(=O)Nc2cccc(C(=O)N3CCN(C)CC3)c2)cc1	1%	?	?	-10%[2.3 µM]	7%	?
COc1ccc(Br)cc1CNC(=O)c1nn(-c2ccc(C)cc2)c(=O)c2c1c1ccccc1n2C	.	1%	.	-4%	.	.
